Screening results deposited in PubChem BioAssay by several laboratories.
An excerpt weighted towards active compounds, which were near 22% of everything screened.
CYP2C19 activ: activators of human cytochrome P450 2C19; recombinant CYP2C19, luciferin-H EGE luminescence; active compounds read high; 0 = fully inhibited enzyme, 1 = untreated enzyme; activation factor at 5 µM; P33261; 96,000 tested, under 10 active;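 active means activation factor of at least 2 at 5 µM in the primary screen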
Target sequence (P33261 whole entry, looked up): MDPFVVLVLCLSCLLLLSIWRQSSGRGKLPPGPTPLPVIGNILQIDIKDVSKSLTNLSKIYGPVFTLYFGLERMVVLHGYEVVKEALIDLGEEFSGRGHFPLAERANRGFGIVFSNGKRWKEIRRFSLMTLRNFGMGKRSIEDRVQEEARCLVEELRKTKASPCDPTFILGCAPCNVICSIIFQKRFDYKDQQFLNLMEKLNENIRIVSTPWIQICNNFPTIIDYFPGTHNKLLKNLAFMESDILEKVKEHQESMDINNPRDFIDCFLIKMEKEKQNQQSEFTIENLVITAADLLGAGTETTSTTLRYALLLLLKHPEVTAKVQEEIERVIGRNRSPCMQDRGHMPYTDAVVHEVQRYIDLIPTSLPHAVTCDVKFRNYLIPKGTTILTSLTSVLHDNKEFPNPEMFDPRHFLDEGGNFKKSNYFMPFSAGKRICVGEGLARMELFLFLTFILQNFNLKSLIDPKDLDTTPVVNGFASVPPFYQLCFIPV
CYP2C9 inh: human CYP2C9 inhibition | P11712 | CYP2C9 Supersomes, luciferin-H conversion, luminescence | inhibition, % at 5 µM | hit rate 20% among 96,000 | AID 777;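 active means blocking of liver enzyme CYP2C9 beyond about 50% at 5 µM, limit read from the data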
CYP2C19 inhib: blocks human cytochrome P450 2C19; inhibition, % at 5 µM; CYP2C19 Supersomes, luciferin-H EGE luminescence, 30 min; hit rate 21% among 96,000;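 active means CYP2C19 inhibition above a set limit at 5 µM in the primary screen, cut at about 50% in these data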
Measles CPE: protection of cells from measles virus; Measles virus-infected cells, CPE protection, absorbance; hit rate 1.5% among 140,000; protection (pct of control), % at 4 µM; in the data active means protection mostly above about 24%, no sharp cut-off; inactive means mostly below about 26%
CYP2C9 act: activators of human CYP2C9. P11712. recombinant CYP2C9, luciferin-H conversion, luminescence; active compounds read high; factor 1 = untreated enzyme, 0 = blocked. activation factor at 5 µM. hit rate 1.4% among 96,000. AID 1024;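 active means activation factor of 2 or more for CYP2C9 at a 5 µM dose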
Large screens that a line does not name were inactive.

CC(C(=O)Nc1ccc(Br)cc1C(=O)c1ccccc1)N1CCOCC1 (stereo not drawn)	CYP2C9 inh 54.8, CYP2C19 inhib 60.6
COCCOC(=O)c1c(N)n(Cc2ccccc2)c2nc3ccccc3nc12	none
CCCCCCOc1ccc(CN2CCN(CC)CC2)cc1	none
CCOC(=O)C1=C(N)OC2=C(C(=O)CCC2)C12C(=O)N1c3c(ccc(C)c32)C(C)=CC1(C)C (stereo not drawn)	none (no result: CYP2C19 activ, CYP2C9 inh, CYP2C19 inhib, CYP2C9 act)
CN(C)C=C1C(=O)N(C2CCCCC2)C(=O)N(C2CCCCC2)C1=O	none
CCCCn1c(N)c(C(=O)OCC2CCCO2)c2nc3ccccc3nc21 (stereo not drawn)	CYP2C9 inh 73.7, CYP2C19 inhib 68.1
O=C(CSc1ccccc1)N1CCC2(CC1)OCCO2	CYP2C19 inhib 98.1
CC/C(=N\Nc1ccccc1)c1c(O)n(C)c(=O)n(C)c1=O	Measles CPE 28.3 (no result: CYP2C19 activ, CYP2C9 inh, CYP2C19 inhib, CYP2C9 act)
S=C(c1ccc(Cl)cc1)N1CCOCC1	CYP2C19 inhib 65.9
Cc1ccc2occ(CN3CC4CC(C3)c3cccc(=O)n3C4)c(=O)c2c1 (stereo not drawn)	none
N=C1C(c2ccccc2)=C(O)CN1Cc1ccco1	none
CCOC(=O)C1=C(N)Oc2cc(C)oc(=O)c2C12C(=O)N1c3c(cc(OC)cc32)C(C)=CC1(C)C (stereo not drawn)	none
O=C1c2ccccc2C2(c3ccc(Cl)cc3)NCCN12 (stereo not drawn)	none
O=c1c2cc([N+](=O)[O-])ccc2nc(CN2CCOCC2)n1-c1ccccc1F	none
Cc1c(Cl)cccc1NC(=S)N1CC2CC(C1)c1cccc(=O)n1C2 (stereo not drawn)	none (no result: CYP2C19 activ, CYP2C9 inh, CYP2C19 inhib, CYP2C9 act)
Cc1c(C(=O)N2CCC3(CC2)OCCO3)oc2ccccc12	CYP2C19 inhib 97.6
O=c1cccc2n1CC1CC2CN(Cc2cccc(Cl)c2Cl)C1 (stereo not drawn)	CYP2C19 inhib 88.5, Measles CPE 42.7
CC(C)CCn1c(N)c(C(=O)OCC2CCCO2)c2nc3ccccc3nc21 (stereo not drawn)	CYP2C9 inh 84.5, CYP2C19 inhib 63.1
CCN(CC)CCCNC(=O)c1c(O)c2ccccc2n(Cc2ccccc2)c1=O	Measles CPE 76.9
CCCNC(=O)c1c(N)n(CC2CCCO2)c2nc3ccccc3nc12 (stereo not drawn)	none
CCc1cccc(CC)c1NC(=S)N1CC2CC(C1)c1cccc(=O)n1C2 (stereo not drawn)	none (no result: CYP2C19 activ, CYP2C9 inh, CYP2C19 inhib, CYP2C9 act)
CN(C)c1ccc(CN2CC=C(c3ccc(F)cc3)CC2)cc1	CYP2C19 inhib 62.0
O=C1NC(=O)C2(C(=O)N1)C(c1ccc(F)cc1)NC(=S)NC2c1ccc(F)cc1 (stereo not drawn)	none
COc1ccccc1CC1C(=O)C2CCN1CC2 (stereo not drawn)	none
Cn1c(=O)cc(OCC(=O)N2CCN(C3CCCCC3)CC2)c2ccccc21	none
CC(C)CCOC(=O)c1c(N)n(CC2CCCO2)c2nc3ccccc3nc12 (stereo not drawn)	none
C=C(C)c1cccc(C(C)(C)NC(=O)NC2CN3CCC2CC3)c1 (stereo not drawn)	none
CCOC(=O)c1ccc(N2C(=O)CC(N3CC=C(c4ccc(F)cc4)CC3)C2=O)cc1 (stereo not drawn)	CYP2C9 inh 64.5
C/C(=N\NC(=S)Nc1ccccc1)c1c(O)n(C)c(=O)n(C)c1=O	none (no result: CYP2C19 activ, CYP2C9 inh, CYP2C19 inhib, CYP2C9 act)
CCN1C(=O)c2ccccc2Sc2ccc(C(=O)N3CCC4(CC3)OCCO4)cc21	CYP2C9 inh 82.6
CCC(=NCCc1c[nH]c2ccccc12)c1c(O)n(-c2ccc(C)cc2)c(=O)[nH]c1=O	none (no result: CYP2C19 activ, CYP2C9 inh, CYP2C19 inhib, CYP2C9 act)
Cc1ccc(C(c2nnnn2Cc2ccccc2)N2CC=C(c3ccc(F)cc3)CC2)cc1 (stereo not drawn)	CYP2C9 inh 50.5, CYP2C19 inhib 70.1
CN1CC=C(c2c[nH]c3ccccc23)CC1	none (no result: CYP2C19 activ, CYP2C9 inh, CYP2C19 inhib, CYP2C9 act)
CCCCn1c(O)c(C(CC)=NCc2cc(OC)cc(OC)c2)c(=O)[nH]c1=O	CYP2C9 inh 94.5, CYP2C19 inhib 86.6
CCC(=NCCc1c[nH]c2ccccc12)c1c(O)n(C)c(=O)n(C)c1=O	CYP2C9 inh 50.2, CYP2C19 inhib 59.3
CCCCn1c(O)c(C(C)=NCc2cc(OC)cc(OC)c2)c(=O)[nH]c1=O	CYP2C9 inh 98.0, CYP2C19 inhib 86.6
CCN1CCN(Cc2cc(OC)c(OC)cc2[N+](=O)[O-])CC1	none
O=C(CCN1CCOCC1)NCC(=O)Nc1ccc(Br)cc1C(=O)c1ccccc1	none
CC(C)OP(=O)(OC(C)C)C(O)c1ccccc1F (stereo not drawn)	none (no result: CYP2C19 activ, CYP2C9 inh, CYP2C19 inhib, CYP2C9 act)
CCn1nc(-c2cccs2)nc2c(=O)n(C)c(=O)nc1-2	CYP2C9 inh 91.1, CYP2C19 inhib 98.7
CCOCCN1CCC(OC(C)=O)C(C)C1 (stereo not drawn)	none
Cc1cnn(C2CCN(C)CC2)c1N	none
